As usually defined, the inhibition is the change of the read-out against control, counted positive when it falls.

Among all 360,000 compounds or so, about 8,200 (2.3%) were called active. The entries come from a sample that favours actives as a whole. Values without a mark were called inactive. No stated cut-off is given here; in the data, active means inhibition above about 27%; inactive means the rest.

In this assay the target is Fructose-bisphosphate aldolase (Mycobacterium tuberculosis (strain ATCC 25618 / H37Rv)) (UniProt P9WQA3). The assay is described as follows: M. tuberculosis aldolase activity blockers – biochemical, fluorescence, strain H37Rv, primary screen (AID 588726).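 Further: 0% = vehicle and 100% = reference inhibitor.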 To be noted: purified M. tuberculosis FBA, fluorescence read-out, at 1 µM, hits give high values.
Fructose-bisphosphate aldolase (Mycobacterium tuberculosis (strain ATCC 25618 / H37Rv)), sequence (P9WQA3 whole entry, looked up): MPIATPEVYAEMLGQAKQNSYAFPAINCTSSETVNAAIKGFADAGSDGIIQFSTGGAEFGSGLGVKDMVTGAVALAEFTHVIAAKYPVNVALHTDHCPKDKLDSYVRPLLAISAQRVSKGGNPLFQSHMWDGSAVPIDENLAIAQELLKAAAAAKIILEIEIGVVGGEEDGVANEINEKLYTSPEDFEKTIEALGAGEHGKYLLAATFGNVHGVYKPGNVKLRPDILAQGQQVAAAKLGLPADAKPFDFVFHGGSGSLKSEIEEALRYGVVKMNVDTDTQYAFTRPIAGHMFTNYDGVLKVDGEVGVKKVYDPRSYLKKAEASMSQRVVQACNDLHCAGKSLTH
Consider `CCC(C)N(C(=O)COC(=O)c1nc(Cl)ccc1Cl)C1CCS(=O)(=O)C1` (centres undefined), for which the inhibition was 0.03%. The result for `CC1CC(NC(=O)/C(C#N)=C/c2ccc[nH]2)CC(C)(C)C1` (centres undefined) reads -0.18%; that for `COCCCNC(=S)N(CCN(C)C)Cc1cc2cc3c(cc2[nH]c1=O)OCCO3`, 28.8% (active); that for `CSc1ccc(/C=N/N2CCN(Cc3ccccc3Cl)CC2)cc1`, -4.01%. The result for `CCc1ccc(OCC(=O)OCC(=O)c2c(N)n(C)c(=O)n(C)c2=O)cc1` reads 3.53%. The result for `COc1ccc(NC(=O)N2CCC3(CC2)OCCO3)c(OC)c1` reads -0.76%. As for `CC(C)N1C(=S)SC(C)(C)C1n1oc(=O)n(-c2ccc(Cl)c(Cl)c2)c1=O` (centres undefined), the inhibition was 1.39%. With `O=[N+]([O-])c1ccc2oc(-c3cccc(O)c3)nc2c1`, the inhibition is 0.6%. The result for `Cc1ccc(Cn2cc(C(=O)NN)c(=O)c3ccc(F)cc32)cc1` reads -0.43%.

Consider `O=C(Nc1ccc2c(c1)OCCO2)C1CCCC1`, for which the inhibition was -2.43%. As to `COc1cccc2cc(C(=O)N3CCN(C(=O)c4ccccc4)CC3)c(=O)oc12`, the inhibition was -2.27%. Under `CC(C)(C)C(=O)CSc1nc2ccccc2o1` stands 2.23%; under `COc1ccc(-c2oc3ncn(Cc4ccco4)c(=N)c3c2-c2ccc(OC)cc2)cc1`, 7.98%; under `Cc1cc(C)c(-c2c(O)c3ccccc3n(C)c2=O)c(C)c1`, 62.7% (active). The result for `COC(=O)C1(CCSC)NC(c2ccc(OC)cc2OC)C2C(=O)N(c3cccc(C(C)=O)c3)C(=O)C21` (centres undefined) reads 1.37%; that for `COCCNC(=O)C1CCN(S(=O)(=O)c2ccc3c(c2)OCCO3)CC1`, -1.67%. Consider `CC/C(=N/Nc1ccccc1)c1cnnc(SC)n1`, for which the inhibition is 0.39%. The result for `CCN(c1cccc(C)c1)S(=O)(=O)c1ccc(-c2coc(C)n2)cc1` reads 3.59%. As for `Cc1nnc(NC(=O)CSc2nccn2-c2cccc(C)c2C)s1`, the inhibition was 1.13%.

`C#Cc1cc(N2CCN(C(=O)c3ccoc3)CC2)n2nc(-c3cccc(Cl)c3)cc2n1`: the inhibition was 51.1% (active). For `CSc1cccc(NC(=S)N(C(C)C)C(C)c2ccccn2)c1` (centres undefined), the inhibition is 0.95%.

`Cc1ccc(Cn2c(=N)c(S(=O)(=O)c3ccc(C)cc3)cc3c(=O)n4ccccc4nc32)cc1`: the inhibition is 3.69%. With `O=C1c2ccccc2C(c2nc3ccccc3[nH]2)N1c1ccccc1` (centres undefined), the inhibition was 0.93%. Under `CCN1C(=O)N[C@@H](c2ccccc2)[C@H](C(C)=O)[C@H]1C` stands 1.5%; under `COc1cccc(NC(=O)CN(C)CC(=O)Nc2ccc3c(c2)CCC3)c1`, 55.8% (active); under `COc1cc(NC(=O)CSC(=S)N2CCCC2)c(OC)cc1Cl`, 9.36%. As for `CCc1cc(=O)oc2cc(C)cc(OC(C)C(=O)O)c12` (centres undefined), the inhibition was 176% (active).

For `O=C1c2ccccc2C(=O)C1c1ccccc1`, the inhibition was 4.16%. The result for `OCCNc1nc2ccccc2n1-c1ncnc2sc3c(c12)CCC3` reads 3.23%.

On to `C=CCSc1nc(N)cc(=O)[nH]1`, for which the inhibition is 3.86%. The result for `O=C(CCc1ccccc1)Nc1nn[nH]n1` reads 2.03%; that for `COc1ccc(C(=O)NC2CCN(C(=O)Nc3ccc(F)cc3)CC2)cc1`, -0.69%. Consider `COc1ccc(-n2c(C)nn(CC3CC3)c2=O)cc1`, for which the inhibition was -1.25%. Under `CC[C@@H](C)[C@H](NC(=O)CCc1c(C)c2cc3c4c(oc3c(C)c2oc1=O)CCCC4)C(=O)O` stands 27.5% (active); under `Cc1ccsc1C1C(C#N)=C(N)OC2=C1C(=O)CC(C)(C)C2` (centres undefined), 5.8%. Under `CCc1ccc(C(=O)NN=C2CCCCCC2)s1` stands 2.93%. The result for `CCc1nn(CCCC(=O)NCc2ccc(C)cc2)c(=O)c2cc3occc3n12` reads -0.41%; that for `CCCN(C(=O)CSc1nnc(N)s1)c1c(N)n(Cc2ccccc2)c(=O)[nH]c1=O`, 48.3% (active); that for `O=C1c2ccccc2-c2ccccc2NC1O` (centres undefined), -1.24%.

As for `Cc1ccc(C(=O)NNC(=O)CSc2nnc3ccccn23)cc1`, the inhibition is 0.48%. On to `O=C(c1ccc(Cl)cc1)n1cnc2ccccc21`, for which the inhibition was 5.13%.

`COC(=O)NNC(=O)C1CCC(C)CC1` (centres undefined): the inhibition was 1.9%. The result for `CC(C)(C)c1ccc(C(=O)NCC(=O)OCN2C(=O)c3ccccc3C2=O)cc1` reads -0.24%; that for `O=c1[nH]c(=O)n(Cc2ccco2)c2c1C(C(F)(F)F)(C(F)(F)F)N=C(c1ccco1)N2`, 1.76%. Under `CN(CCOc1ccccc1)C(=O)c1cc(COc2c(F)cccc2F)on1` stands -3.64%. Under `Cc1nc2ccc(NC(=O)N3CCC(c4ccccc4)C3)cc2nc1C` (centres undefined) stands 72.4% (active); under `Cc1ccc(S(=O)(=O)Nc2nc(N)n(-c3ccccc3)n2)cc1`, -1.75%; under `Cc1ccccc1-c1csc(C(O)c2cccc(Cl)c2)n1` (centres undefined), -4.41%.

`Cc1ccc(NC(=O)CN(C)C(=O)COC(=O)C(C)(C)Oc2ccc(Cl)cc2)cc1`: the inhibition was 2.5%. Regarding `O=C(c1ccccc1[N+](=O)[O-])N1CCC2(CC1)OCCO2`, the inhibition is 0.71%. Regarding `COc1cc(OC)cc(-c2c(-c3ccc(F)cc3)c3cc(-c4ccc5cc[nH]c5c4)ccc3n2C)c1`, the inhibition was 26.4%. Under `O=C(CCCN1C(=O)c2cccc3cccc(c23)C1=O)N1CCN(Cc2ccc3c(c2)OCO3)CC1` stands 10.2%; under `C=CCn1cc(-c2cccc(C(F)(F)F)c2)cc(C#N)c1=O`, 47.4% (active). The result for `C[C@@H]1CN([C@@H](C)CO)C(=O)c2cc(Br)cnc2O[C@@H]1CN(C)C(=O)C1CCCCC1` reads -2.01%; that for `Oc1ccccc1C1=NN(c2ccccc2)C(c2ccccc2)C1` (centres undefined), 72.4% (active); that for `CCOc1ccc(CCNC(=O)COC(=O)c2c(OC)cccc2OC)cc1OCC`, -0.8%.

Regarding `COC(=O)COc1cc(C)cc2oc(=O)c3c(c12)CCCC3`, the inhibition was 28.4% (active). For `O=S(=O)(c1ccc(F)cc1)N1CCN(C(=S)NC2CCCC2)CC1`, the inhibition was 0.47%.

On to `CC(=O)Nc1ccc(Sc2ccccc2C(=O)N2CCCC2)cn1`, for which the inhibition was 1.32%.

For `O=C(NCc1ccccc1)c1ccc(CNc2c(N3CCCC3)c(=O)c2=O)cc1`, the inhibition is 4.44%. Under `O=C(CCc1ccccc1)Nc1cccc(-c2nnc(-c3ccco3)o2)c1` stands 26.9% (active); under `Cc1ccc2nnn(Cc3cccc(C(C)(C)C)c3O)c2c1`, -1.49%. The result for `Cc1ccc(-n2nc(-c3ccco3)cc2C(=O)NCc2cccnc2)cc1` reads -1.53%. Under `O=C1CN(C(=O)COC(=O)C2CC(=O)N(Cc3ccco3)C2)c2ccccc2N1` (centres undefined) stands 1.16%; under `O=C(COC(=O)c1ccc(Cl)nc1)NCc1ccc2c(c1)OCO2`, -2.36%; under `O=C(OC1CCOC1=O)c1ccc(-c2nc3ccccc3s2)s1` (centres undefined), 36.7% (active).

As for `COc1ccc2oc(N)nc2c1`, the inhibition was 0.46%. Under `Cc1ccc(C2CCN(C(=S)Nc3cccc(Cl)c3)C2)cc1` (centres undefined) stands -1.23%; under `Cc1cc(C)nc(SCc2cn3c(C)cc(C)nc3n2)n1`, 78.2% (active); under `N=c1ccn(CC(=O)NC(N)=O)c2ccccc12`, 0%. For the compound `CCCCCCc1cc2cc(-c3nnc(-c4ccccc4)o3)c(=O)oc2cc1O`, the inhibition is 4.92%. On to `c1ccc2c(NC3C4CC5CC(C4)CC3C5)nc(N3CCOCC3)nc2c1` (centres undefined), for which the inhibition was 37.7% (active). For `COC(=O)C1=C(C)N(C)C(=S)NC1c1cc(OC)ccc1OC` (centres undefined), the inhibition was 2.6%. On to `CCSc1nc2sc3c(c2c(=O)n1-c1ccc(C)cc1)CCN(C)C3`, for which the inhibition was 0.45%. The result for `Cc1ccc2[nH]c(=O)c(COC(=O)c3ccccn3)cc2c1` reads 1.82%; that for `CC(=O)NN1C(=O)c2ccccc2NC1c1ccccc1` (centres undefined), 37.3% (active).

Take `O=C(c1ccc(Cl)cc1)N1N=C(c2ccccn2)CC1(O)C(F)(F)F` (centres undefined): the inhibition was 4.39%. Under `CN(Cc1ccccc1)CC(O)COc1ccc(CNCc2cc3ccccc3s2)cc1` (centres undefined) stands 0.16%; under `O=C(CCCCCn1c(=S)[nH]c2ccsc2c1=O)NC1CCCCC1`, 3.56%; under `COc1ccc2nc(Nc3nc4cc5c(cc4s3)OCCO5)sc2c1`, 58.2% (active). Under `CCN(C(=O)Cc1c(C(=O)O)n(CC)c2ccccc12)c1ccccc1C` stands 0.97%; under `Cc1ccnc(NC(=O)C2CCN(S(=O)(=O)c3c(C)c(C)cc(C)c3C)CC2)c1`, 1.99%.

Take `Cc1ccc(CCNC(=O)c2ccc3nc4ccccc4c(=O)n3c2)cc1`: the inhibition is 12.9%. Turning to `Cc1ccc2[nH]c3c(=O)n(Cc4ccccn4)cnc3c2c1`, the inhibition is 29.9% (active).

Take `C#CCCOC(=O)N1C2=NC(C(=O)OC)=C(C(=O)OC)[C@@H]3N(C)c4ccc(OC)cc4[C@]23C[C@H]1C(=O)OC`: the inhibition was 5.83%. As for `COCc1cc(=O)[nH]c(-c2ccc(C(F)(F)F)cc2)n1`, the inhibition was 2.51%.

As for `CC1(Cc2cccc(C#N)c2)C(=O)Nc2ccc(-c3cccc(C(F)(F)F)c3)cc21` (centres undefined), the inhibition was -1.35%. Under `CCOC(=O)c1cc(C(C)C)sc1NC(=O)COC(=O)c1nccnc1N` stands 55.2% (active); under `COc1ccc(S(=O)(=O)NC(=O)C2(C)CCN2C(=O)c2ccccc2CCc2ccccc2)cc1` (centres undefined), 0.28%. Under `Cn1c(-c2ccco2)nc2cc3ccccc3cc21` stands 81.7% (active); under `CN(C(=O)COc1ccccc1)c1nnc(-c2ccncc2)s1`, 53.2% (active); under `CCn1c(=N)c(S(=O)(=O)c2ccc(F)cc2)cc2c(=O)n3ccccc3nc21`, 20.8%. The result for `CNC(=O)c1ccc(CN(C)C(=O)c2cc(C3CC3)nc3c2cnn3C(C)C)cc1` reads -0.03%; that for `COc1ccc(OC)c(CN2C(=O)CCC2(C)C(=O)NC2CCCCCC2)c1` (centres undefined), -0.66%.
